IL1B secr inh – inflammasome signaling inhibition, IL-1 beta readout; actives 4.7% (n = 360,000); activity change, % at 57.5 µM; THP-1 LPS/ATP IL-1B secretion, AlphaLISA, 16 h; stronger effect = lower value; in the data active = activity change below about -50%; inconclusive = mostly about -30% to -49%
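THP-1 cells pretreated 1 hr with compounds (up to 57.5 uM final), then stimulated with LPS (250 ng/mL final) plus ATP (1.25 mM final); secreted IL-1B measured by AlphaLISA after 16 hr, decreased signal indicating inhibition.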
DT40 TDP1 no CPT – qHTS for Inhibitors of human tyrosyl-DNA phosphodiesterase 1 (TDP1): qHTS in cells in absence of CPT. Potency, µM (highest dose often 46.2 µM), for the others: top-dose activity change, negative = growth inhibition, actives largely listed as inhibitors. actives 15% (n = 420,000). DT40 Tdp1-/- hTDP1 cells, no CPT, ATP luminescence, 48 h; note: potency is the fitted concentration of half-maximal effect; nearly all actives have a fitted effect of over 55% in size
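Stably hTDP1-transfected Tdp1-null chicken DT40 cells were treated with library compounds minus camptothecin and grown for at least 48 hr at 37 °C, after which cellular ATP was quantified by luminescence.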
HT1080NT lethal – kills 2HG-producing HT-1080-NT fibrosarcoma cells; actives 1.6% (n = 360,000); Potency, µM (doses to about 46.1 µM), inactives show at the highest dose activity, negative = less viability, hits mostly cytotoxic; AID 686970; HT-1080-NT fibrosarcoma viability, CellTiter-Glo ATP luminescence, 48 h;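 note: NT is the 2HG producing partner of a matched IDH1 knockdown line; potency is the fitted concentration of half-maximal effect; 0% = DMSO-treated cells and -100% = media-only wells without cells; nearly all actives have a fitted effect of over 55% in size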
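750 cells/well, RPMI + 5% FBS; 2 h settle, compound pin-transfer, 48 h at 37 degrees C. CellTiter-Glo 10 min RT, luminescence. Normalized to DMSO and media-only wells.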
12-LOX inh – blocks human arachidonate 12S-lipoxygenase; P18054; actives 1.1% (n = 580,000); Potency, µM (top dose mostly 108 µM), for the others: top-dose activity change, negative = inhibition, most hits filed as inhibitors; purified 12hLO, xylenol orange hydroperoxide absorbance; note: potency is the fitted concentration of half-maximal effect
Target sequence (P18054 whole entry, looked up): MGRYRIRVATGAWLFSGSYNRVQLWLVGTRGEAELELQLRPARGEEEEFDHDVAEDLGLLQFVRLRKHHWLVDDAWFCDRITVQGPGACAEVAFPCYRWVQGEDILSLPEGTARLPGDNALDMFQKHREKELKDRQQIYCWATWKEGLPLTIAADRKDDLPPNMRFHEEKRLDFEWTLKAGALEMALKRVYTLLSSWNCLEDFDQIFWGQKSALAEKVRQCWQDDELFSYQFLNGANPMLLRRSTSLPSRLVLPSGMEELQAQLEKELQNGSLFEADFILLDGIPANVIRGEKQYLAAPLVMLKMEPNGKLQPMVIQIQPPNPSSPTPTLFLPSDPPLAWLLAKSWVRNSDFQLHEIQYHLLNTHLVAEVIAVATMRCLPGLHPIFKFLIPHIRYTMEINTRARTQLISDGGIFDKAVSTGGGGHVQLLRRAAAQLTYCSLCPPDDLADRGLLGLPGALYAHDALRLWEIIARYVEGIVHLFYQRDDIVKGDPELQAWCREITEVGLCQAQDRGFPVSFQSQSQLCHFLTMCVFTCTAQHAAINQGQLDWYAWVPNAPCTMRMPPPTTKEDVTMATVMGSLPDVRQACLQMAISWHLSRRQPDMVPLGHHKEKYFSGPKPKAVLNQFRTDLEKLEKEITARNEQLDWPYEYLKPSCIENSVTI
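Purified human 12hLO at 150 nM in 25 mM Hepes, 0.01% Triton X-100, pH 7.0, preincubated 15 min at room temperature with compound. Reaction started with 40 uM arachidonic acid, 30 min at room temperature. Hydroperoxide measured by Fe-xylenol orange, 573/405 nm absorbance ratio.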
HT1080 IDH1KD tx – kills HT-1080 cells with IDH1 knockdown. HT-1080 IDH1 knockdown viability, ATP luminescence, 48 h. Potency, µM (titrated, usually from 46.1 µM), inactives show at the highest dose activity, negative = toxicity, most hits filed as cytotoxic. actives 2% (n = 360,000);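 note: potency is the fitted concentration of half-maximal effect; 0% = DMSO wells and -100% = cell-free medium wells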
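In this qHTS, HT-1080 cells depleted of IDH1 are exposed for 48 h at 37 °C to compound titrations. Toxicity is scored from CellTiter-Glo luminescence, with DMSO as full viability and medium alone as none.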
TDP1 cell CPT – DT40-hTDP1 cell growth loss with CPT | Potency, µM (doses to about 46.2 µM), inactives show top-dose activity change, negative = growth inhibition, usual class: inhibitors | actives 12% (n = 420,000) | chicken DT40 Tdp1-/-;hTDP1 cells + 20 nM CPT, ATP luminescence, 48 h; note: potency is the fitted concentration of half-maximal effect; nearly all actives have a fitted effect of over 55% in size
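Cell growth measured by CellTiter-Glo luminescence after a minimum 48 h, 37 C compound exposure with 20 nM CPT in Tdp1-knockout DT40 cells stably expressing hTDP1, seeded 400/well; qHTS titration format.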
An asterisk follows results filed as active; ? = inconclusive; nt = not tested or not shown; ! = not confirmed by another sample; [ ] = another dose, or the depositor's remark. The entries come from a sample that favours hits as a whole. Unless noted, calls come from the whole dose curve; as a rule, active = well fitted curve in the direction sought with a large enough effect; inconclusive = small, poorly fitted or top-dose-only effect, or another doubt; inactive = no such curve, though single readings can be large; an effect the other way counts as inactive or inconclusive. Unless noted, % is set by controls: 0 for no effect and ±100 for the full control effect.

SMILES	IL1B secr inh	DT40 TDP1 no CPT	HT1080NT lethal	12-LOX inh	HT1080 IDH1KD tx	TDP1 cell CPT
N/C(=N\OC(=O)c1cc([N+](=O)[O-])ccc1Cl)c1ccccn1	-96*	18µM*	?	479%	?	?
CCC(O)(CC)C(=O)N/N=C/c1cc(Br)cc(Br)c1O	77	15µM*	?	-17%	?	21µM*
Cc1c(C(=O)Nc2cccc(C(F)(F)F)c2)sc2nc3n(c(=O)c12)CCCC3	nt	8.2µM*	nt	-5%	nt	10µM*
COC(=O)c1ccc(COC(=O)C(NC(=O)Cc2ccccc2)C(C)C)cc1 (stereo unspecified)	12	16µM*	5%	1%	6%	-27%
O=C(CCc1nc2ccccc2s1)NC1CCCCCCC1	nt	nt	nt	7%	nt	nt
COc1ccc(CNC(=O)CC[C@H]2CNC(=O)[C@@H]3[C@@H](CCN3Cc3ncc[nH]3)N2C)cc1	nt	nt	nt	93%	nt	nt
CC1CCc2onc(C(=O)N3CCN(c4ccccc4)CC3)c2C1 (stereo unspecified)	nt	-30%	nt	-22%	nt	-30%
CSc1nnc(N2C(=O)C(O)=C(C(=O)c3ccco3)C2c2cccc(Cl)c2)s1 (stereo unspecified)	-12	-4%	-6%	40µM*	0%	-3%
CCC(c1nnnn1-c1c(C)cccc1C)N1CCN(c2ccccn2)CC1 (stereo unspecified)	52	?	-21%	2%	-17%	?
COc1ccc(NC(=O)CCS(=O)(=O)c2nc(-c3ccc4c(c3)OCO4)cc(C(F)(F)F)n2)cc1	nt	7.3µM*	nt	-24%	nt	6.5µM*
O=C(/C=C/c1ccc([N+](=O)[O-])cc1)c1ccccc1	nt	nt	nt	1%	nt	nt
CCc1cc2c(=O)c(-c3nc4ccccc4n3C)c(C(C)C)oc2c(CN2CCN(C)CC2)c1O	-8	12µM*	-12%	-17%	-6%	7.3µM*
CC(C)Oc1ccc2c(NC(=O)C3CCOCC3)nn(CC(F)(F)F)c2c1	nt	nt	nt	11%	nt	nt
C#Cc1cccc(Nc2nc(NCCOC)nc3ccsc23)c1	-8	21µM*	?	-52%	?	16µM*
COc1cc(-c2cc(C)c3cccc(OC)c3n2)cc2c1OCCN(C(=O)CCn1ccc(C)n1)C2	nt	23µM*	nt	9%	nt	-16%[9.04 µM]
COC(=O)c1c(NC(=O)Cc2cccs2)sc2c1CCC(C)C2 (stereo unspecified)	-83*	?	-8%	?	8%	?
O=C(Nc1ccc(Cl)c(C(F)(F)F)c1)c1ccc(Cl)c(Cl)c1	nt	nt	nt	-1%	nt	nt
O=C(CC12CC3CC(CC(Br)(C3)C1)C2)NCc1cc(F)cc(F)c1	nt	nt	nt	2%	nt	nt
Cc1cccc(NC(=S)NC2CC3CCCC(C2)N3Cc2ccccc2)c1C (stereo unspecified)	-28	?	7%	-12%	-3%	16µM*
O=C1c2ccccc2C(=O)N1c1ccccc1	-19	7%	9%	0%	7%	1%
COC(=O)C1=C(C)N(Cc2ccccc2)C(=O)N[C@H]1c1cccc(C(F)(F)F)c1	-20	?	-15%	0%	-14%	?
CC(=O)c1ccc(OCc2cc(C(=O)N3CC[C@@H]4CCCC[C@H]4C3)no2)cc1	-81*	16µM*	-1%	?	-8%	?
NC(=O)c1ccsc1NC(=O)CCS(=O)(=O)c1ccccc1	13	?	-11%	-8%	-12%	?
CCOC(=O)C1=C(CP(=O)(c2ccccc2)c2ccccc2)NC(=O)NC1c1ccc(OC)cc1 (stereo unspecified)	13	-14%	0%	-7%	-7%	-15%
COc1ccccc1Cn1c(=S)[nH]c2cc(C(=O)NCCN(C)C)ccc2c1=O	-56*	-19%	-26%	0%	-39%	?
SMILES	IL1B secr inh	DT40 TDP1 no CPT	HT1080NT lethal	12-LOX inh	HT1080 IDH1KD tx	TDP1 cell CPT
COc1cccc(/C=C/c2cnc3ccccc3n2)c1OC	nt	20µM*	nt	nt	nt	?
CCNC(=O)[C@@H]1C[C@H](NC(=O)CCc2ccccc2F)CN1C1CCCC1	nt	nt	nt	0%	nt	nt
COc1cc2cc(C(c3nnnn3C(C)(C)C)N3CCc4ccccc43)c(=O)[nH]c2cc1OC (stereo unspecified)	-13	21µM*	-8%	-26%	-8%	-35%
CCN(CC)CCOc1ccc(-c2nc3cc(Cl)ccc3s2)cc1	nt	4.7µM*	nt	nt	nt	4.7µM*
COC(=O)[C@]12C[C@H](CC(=O)N3CCN(C(=O)C4CC4)CC3)C(=O)N(CCC3=CCCCC3)C1=C[C@H](COCc1ccccc1)O[C@@H]2C	nt	nt	nt	-9%	nt	nt
O=C1CN(C(=O)c2cc(-c3ccccc3)nc3ccccc23)CCN1	nt	nt	nt	0%	nt	nt
CCOC(=O)c1cccc(NS(=O)(=O)c2c(C)nc3sc(C)cn3c2=O)c1	nt	23µM*	nt	-17%	nt	13µM*
COc1cccc(CN2CC(C(=O)NCCCCc3ccccn3)CCC2=O)c1 (stereo unspecified)	12	11%	6%	-12%	9%	9%
CCCC(=O)OCC(=O)NCc1ccc(Cl)cc1	4	8%	5%	-4%	5%	-1%
Cc1cccc(NC(=O)Cn2c(-c3cnccn3)nc(C)c(C)c2=O)c1C	nt	nt	nt	28%	nt	nt
OC1CCCN(Cc2ccc3ccc4cccc5ccc2c3c45)C1 (stereo unspecified)	-69*	21µM*	?	?	?	?
CCOc1ccc(CCNC(=O)c2cc3c(=O)n(C)c4ccccc4c3n2C)cc1OCC	nt	12µM*	nt	-22%	nt	23µM*
O=C(NC(=S)N1CCN(C/C=C/c2ccccc2)CC1)c1ccco1	1	21µM*	5%	-6%	1%	?
CC(C)(C)c1nc2cc(Cl)c([N+](=O)[O-])cc2o1	?	23µM*	-28%	1%	?	?
COc1ccc(S[C@@H](CCN2CC[C@H](C)CCC2=O)c2ccccc2)cc1	?	15µM*	-24%	-11%	-9%	10µM*
O=C(c1ccccc1F)N1CCN(c2cnn(-c3cccc(Cl)c3)c(=O)c2Cl)CC1	-28	21µM*	-25%	-18%	-14%	?
COc1ccc(-n2cc(CN3CCC(O)CC3)c(-c3cccc(F)c3)n2)cc1	nt	nt	nt	23%	nt	nt
COc1ccc(-c2cc(C(=O)NN3CCOCC3)c3ccccc3n2)cc1OC	-21	?	1%	3%	-1%	?
CCn1cc(C(=O)NC2CCCCC2C)c(=O)c2ccc(C)nc21 (stereo unspecified)	-21	11µM*	8%	16µM*	15%	?
CC(C)(C)c1ccc(C(=O)N/N=C(/C=C/c2ccccc2)c2ccccc2)cc1	nt	nt	nt	34%	nt	nt

Source: PubChem BioAssay (National Center for Advancing Translational Sciences (NCATS))
